This is an account of results in PubChem BioAssay (NCATS).

Molecules are shown by their SMILES. Values without a mark were called inactive. Results filed as inconclusive are left out. Calls of active or inactive are those of the source. The call rests on the fitted dose curve; in most records, active means well fitted curve in the direction sought with a large enough effect; inconclusive means small, poorly fitted or top-dose-only effect, or another doubt; inactive means no such curve, though single readings can be large; an effect the other way counts as inactive or inconclusive.

For assay [1], the system named is Nanoluciferase (engineered Oplophorus gracilirostris luciferase). Put plainly: Primary Nanoluciferase (NLuc) qHTS assay for identification of artifact compounds. (AID 1845222).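 Further: 0% = DMSO and -100% = no enzyme.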 The method, boiled down: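 Diluted conditioned medium from NLuc-expressing S16 cells treated with compounds for 15 min at room temperature, then Nano-Glo substrate added; luminescence read after 5 min. Percent inhibition versus no-enzyme and DMSO controls fitted to 4-parameter Hill equation.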
(In qHTS, concentration-response curves come from the screen itself.)

Assay [2] can be described thus: Quantitative High-Throughput drug screen in 47 multiple myeloma cell lines against the NCATS MIPE library collection: FR4_PLB cell viability assay (AID 1918924; further: potency means the concentration at half of the fitted maximal effect; nearly all actives have a fitted effect of over 35% in size). Summed up:
(§1)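 Myeloma cell lines, 500 cells per well, exposed to MIPE 4.0 library compounds for 48 h at 37C, 5% CO2. Viability from ATP by CellTiter-Glo luminescence; normalised to DMSO (100%) and media-only (0%) wells.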

Assay [3] in a line: Quantitative High-Throughput drug screen in 47 multiple myeloma cell lines against the NCATS MIPE library collection: Delta47_JCRB cell viability assay (AID 1918925; further: potency means the concentration at half of the fitted maximal effect; nearly all actives have a fitted effect of over 45% in size). Summed up:
(§2)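 qHTS of the MIPE 4.0 collection: 500 myeloma cells/well, 48 h drug exposure at 37C in 5% CO2, then CellTiter-Glo for 5 min at room temperature before luminescence reading.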

A short description of assay [4]: Quantitative High-Throughput drug screen in 47 multiple myeloma cell lines against the NCATS MIPE library collection: ARP1_JJKsccF8 cell viability assay (AID 1918928; further: potency means the concentration at half of the fitted maximal effect; nearly all actives have a fitted effect of over 40% in size). The method, boiled down:
(§3)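 Myeloma cells, 500 per well, were exposed to MIPE 4.0 drugs by pin transfer for 48 h at 37 °C, 5% CO2. Viability was read as ATP luminescence with CellTiter-Glo, normalised to DMSO-only (100%) and medium-only (0%) wells.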

Assay [5] can be described thus: Quantitative High-Throughput drug screen in 47 multiple myeloma cell lines against the NCATS MIPE library collection: Karpas620_DSMZ cell viability assay (AID 1918959). Further: nearly all actives have a fitted effect of over 30% in size. Further: potency means the concentration at half of the fitted maximal effect. Summed up: as §1
Assay [6] in a line: Quantitative High-Throughput drug screen in 47 multiple myeloma cell lines against the NCATS MIPE library collection: KHM11_PLB cell viability assay (AID 1918962). Further: nearly all actives have a fitted effect of over 35% in size. Further: potency means the concentration at half of the fitted maximal effect. Summed up:
as §1

Assay [7] in a line: Quantitative High-Throughput drug screen in 47 multiple myeloma cell lines against the NCATS MIPE library collection: INA6_PLB cell viability assay (AID 1918965; further: potency means the concentration at half of the fitted maximal effect; nearly all actives have a fitted effect of over 55% in size). Summed up:
as §1

A short description of assay [8]: Quantitative High-Throughput drug screen in 47 multiple myeloma cell lines against the NCATS MIPE library collection: Karpas25_ECACC cell viability assay (AID 1918968; further: nearly all actives have a fitted effect of over 35% in size; further: potency means the concentration at half of the fitted maximal effect). Summed up: as §2
Assay [9] is described as follows: Quantitative High-Throughput drug screen in 47 multiple myeloma cell lines against the NCATS MIPE library collection: KMS27_JCRB cell viability assay (AID 1918970). Further: nearly all actives have a fitted effect of over 30% in size. Further: potency means the concentration at half of the fitted maximal effect. The following applies: KMS27 myeloma cells, CellTiter-Glo ATP viability, 48 h; viability (% of DMSO): at 45.8 µM (top of the series). Summed up: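 Myeloma cells (500 per well) were exposed to MIPE 4.0 compounds for 48 h at 37 °C, 5% CO2; viability was read as ATP luminescence with CellTiter-Glo, normalized to DMSO-only (100%) and media-only (0%) wells.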
(In ATP-based viability assays light output follows the ATP content of the culture.)

A short description of assay [10]: Quantitative High-Throughput drug screen in 47 multiple myeloma cell lines against the NCATS MIPE library collection: KMS12BM_JCRB cell viability assay (AID 1918971). Further: potency means the concentration at half of the fitted maximal effect; nearly all actives have a fitted effect of over 35% in size. Summed up:
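Steps: seed 500 cells per well; pin-transfer MIPE 4.0 library; incubate 48 h at 37C, 5% CO2, humidified; add CellTiter-Glo, 5 min room temperature; read luminescence.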

Assay [11] in a line: Quantitative High-Throughput drug screen in 47 multiple myeloma cell lines against the NCATS MIPE library collection: ARD_JJKsccE7 cell viability assay (AID 1918929; further: potency means the concentration at half of the fitted maximal effect). Summed up: as §2
The nature of assay [12]: Quantitative High-Throughput drug screen in 47 multiple myeloma cell lines against the NCATS MIPE library collection: KMM1_JCRB cell viability assay (AID 1918960). Further: nearly all actives have a fitted effect of over 30% in size. Further: potency means the concentration at half of the fitted maximal effect. Summed up:
as §3

Assay [13] is described as follows: Quantitative High-Throughput drug screen in 47 multiple myeloma cell lines against the NCATS MIPE library collection: JJN3_DSMZ cell viability assay (AID 1918966; further: potency means the concentration at half of the fitted maximal effect; nearly all actives have a fitted effect of over 50% in size). The method, boiled down:
as §2

Assay [14] can be described thus: Quantitative High-Throughput drug screen in 47 multiple myeloma cell lines against the NCATS MIPE library collection: AMO1_DSMZ cell viability assay (AID 1918927; further: potency means the concentration at half of the fitted maximal effect; nearly all actives have a fitted effect of over 30% in size). Summed up:
as §2

Assay [15] is described as follows: Primary redox qHTS assay for identification of artifact compounds. (AID 1845223). The method, boiled down: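 Amplex Red (25 uM) and HRP (250 mU/mL) in HBSS, with compounds for 15 min, then 250 uM DTT for 30 min, room temperature, dark. Fluorescence 525/598 nm read; normalized to DMSO and 10 uM DA3003; Hill fit.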
The nature of assay [16]: Quantitative High-Throughput drug screen in 47 multiple myeloma cell lines against the NCATS MIPE library collection: JIM1_ECACC cell viability assay (AID 1918964; further: potency means the concentration at half of the fitted maximal effect). Summed up:
as §2

The nature of assay [17]: Quantitative High-Throughput drug screen in 47 multiple myeloma cell lines against the NCATS MIPE library collection: H1112_PLB cell viability assay (AID 1918967; further: nearly all actives have a fitted effect of over 30% in size; further: potency means the concentration at half of the fitted maximal effect). Summed up: as §2
Assay [18] in a line: Quantitative High-Throughput drug screen in 47 multiple myeloma cell lines against the NCATS MIPE library collection: Karpas417_ECACC cell viability assay (AID 1918961). Further: potency means the concentration at half of the fitted maximal effect. The following applies: Karpas417 myeloma viability, CellTiter-Glo ATP luminescence, 48 h; viability (% of DMSO): at 45.8 µM (top of the series). The method, boiled down: as §1

As for `Cc1cnc(CNC(=O)c2c(=O)c3ccc(N4CCCN(C)CC4)nc3n3c2sc2ccccc23)cn1`, in [1], the activity, negative = inhibition is 4.41% [at 11.6 µM]. The Potency was 12.9 µM (active) in assay [2]; 0.457 µM (active) in assay [3]; 9.11 µM (active) in [4]; 2.57 µM (active) in [7]; 0.323 µM (active) in [10]. Further, the Potency entry in assay [5], in assay [6], in assay [8] and in assay [9] was “inactive” each time.

With `CC1(C)CC(=O)c2c(C(F)(F)F)nn(-c3ccc(C(N)=O)c(NC4CCC(O)CC4)c3)c2C1` (configuration not stated), the Potency entry in assay [1], in assay [11], in assay [12] and in assay [9] was “inactive” in each case. Also, the Potency in assay [2] is 0.059 µM (active); in [4] it was 0.132 µM (active); in assay [13], 0.0662 µM (active).

For the compound `CN1CCc2c(n(Cc3ccc(C(=O)NO)cc3)c3ccccc23)C1`, in assay [1], the Potency entry is “inactive”. Moreover, the Potency in assay [2] was 16.6 µM (active); in assay [3], 20.9 µM (active); in assay [4], 18.7 µM (active); in [7] it was 4.69 µM (active); in [13], 16.6 µM (active); in [8], 16.6 µM (active). Besides, the Potency in assay [9] was 0.743 µM (active); in assay [10], 18.7 µM (active).

On to `Cc1ccccc1C(=O)c1ccc(Nc2ccc(Br)cc2N)cc1Cl`, for which, in assay [1], the Potency result was “inactive”. Further, the Potency in [2] was 6.62 µM (active); in assay [14], 0.833 µM (active); in [5], 4.69 µM (active); in assay [7], 18.7 µM (active); in assay [8] it was 18.7 µM (active); in [9], 6.62 µM (active). In [10], the Potency is 14.8 µM (active).

Turning to `Cn1cnc(-c2cc3nccc(Oc4ccc(NC(=S)NC(=O)Cc5ccccc5)cc4F)c3s2)c1`, the Potency entry in [1] is “inactive”. Besides, the outcome in [15] was inactive. Also, the Potency is 18.7 µM (active) in assay [11], 6.62 µM (active) in [7], 16.6 µM (active) in assay [13] and 23.5 µM (active) in [9].

On to `O=C(Nc1ccc(OC(F)(F)F)cc1)c1sccc1NCc1ccnc2ccccc12`, for which the Potency entry in [1] and in assay [6] was “inactive” throughout. For the same compound, the Potency is 4.69 µM (active) in [2]; 5.26 µM (active) in [3]; 23.5 µM (active) in assay [14]; 4.69 µM (active) in [5]; 18.7 µM (active) in [7]; 9.35 µM (active) in assay [13]. Further, the values for the Potency in assay [8] and in assay [10] were 13.2 µM (active) and 14.8 µM (active), respectively.

For `CNC(=O)c1c(-c2ccc(F)cc2)oc2cc(N(CCO)S(C)(=O)=O)c(C3CC3)cc12`, the Potency entry in [1] was “inactive”. The Potency in [2] was 23.5 µM (active); in assay [8], 20.9 µM (active).

`CC1CCN(c2cc(N3CCN(C)CC3)ccc2NC(=O)c2cc(C#N)c[nH]2)CC1`: the Potency result in assay [1], in [5], in assay [12], in assay [6], in assay [16] and in assay [17] was “inactive” in each case. For the same compound, the Potency result in assay [8] and in assay [9] was “inactive” in each case. Moreover, the compound was called inactive in assay [15].

For the compound `CC(C)CNc1ccnc(NCc2csc(-c3ccccc3)n2)n1`, the Potency entry in assay [1] was “inactive”. Besides, the Potency in assay [2] was 16.6 µM (active); in [3], 2.35 µM (active); in assay [14], 10.5 µM (active); in [11] it was 5.9 µM (active); in [5], 5.26 µM (active); in [12], 7.43 µM (active). For the same compound, the Potency is 16.6 µM (active) in assay [18]; 9.35 µM (active) in assay [6]; 11.8 µM (active) in assay [16]; 2.64 µM (active) in assay [7]; 6.62 µM (active) in assay [17]; 0.935 µM (active) in assay [8]. Also, the Potency in assay [9] is 13.2 µM (active); in assay [10], 16.6 µM (active).
